A selection: hits, their analogues and other compounds. The true share with any hit is near 19%.
IL-1B inflam inh – inflammasome signaling inhibition, IL-1 beta readout | hit rate 4.7% among 360,000 | THP-1 LPS/ATP IL-1B secretion, AlphaLISA, 16 h; stronger effect = lower value | activity change, % at 57.5 µM; in the data active = activity change below about -50%; inconclusive = mostly about -30% to -49%
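Secreted IL-1B measured by AlphaLISA bead assay after 16 h compound exposure of THP-1 cells; compounds (final up to 57.5 uM) added 1 h before LPS (250 ng/mL) and ATP (1.25 mM) stimulation; lower signal means less secretion.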
TDP1 cell CPT – growth inhibition of DT40 Tdp1-/-;hTDP1 cells with camptothecin (screen for TDP1 inhibitors) | AID 686979 | chicken DT40 Tdp1-/-;hTDP1 cells + 20 nM CPT, ATP luminescence, 48 h | hit rate 12% among 420,000 | Potency, µM (top dose mostly 46.2 µM), for inactives: at the highest dose activity change, negative = growth inhibition, usual class: inhibitors; note: potency is the fitted concentration of half-maximal effect; nearly all actives have a fitted effect of over 55% in size
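Chicken DT40 Tdp1-/- cells complemented with human TDP1, 400 cells/well, exposed to compounds plus 20 nM camptothecin for at least 48 h at 37 C; viability read as ATP content by CellTiter-Glo luminescence.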
HT1080 IDH1KD tx – kills HT-1080 cells with IDH1 knockdown. HT-1080 IDH1 knockdown viability, ATP luminescence, 48 h. Potency, µM (series often up to 46.1 µM), for the others: at the highest dose activity, negative = toxicity, hits mostly cytotoxic. hit rate 2% among 360,000;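 note: potency is the fitted concentration of half-maximal effect; 0% = DMSO wells and -100% = cell-free medium wells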
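% activity derives from luminescence (CellTiter-Glo), normalised to DMSO and no-cell wells. HT-1080-IDH1KD cells, 750/well, had 48 h compound exposure at 37 °C.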
DT40 TDP1 no CPT – qHTS for Inhibitors of human tyrosyl-DNA phosphodiesterase 1 (TDP1): qHTS in cells in absence of CPT. Potency, µM (titrated, usually from 46.2 µM), without a hit: top-dose activity change, negative = growth inhibition, usual class: inhibitors. DT40 Tdp1-/- hTDP1 cells, no CPT, ATP luminescence, 48 h. hit rate 15% among 420,000; note: potency is the fitted concentration of half-maximal effect; nearly all actives have a fitted effect of over 55% in size
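Stably hTDP1-transfected Tdp1-null chicken DT40 cells were treated with library compounds minus camptothecin and grown for at least 48 hr at 37 °C, after which cellular ATP was quantified by luminescence.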
HT1080NT lethal – kills 2HG-producing HT-1080-NT fibrosarcoma cells; HT-1080-NT fibrosarcoma viability, CellTiter-Glo ATP luminescence, 48 h; Potency, µM (series often up to 46.1 µM), for the others: at the highest dose activity, negative = less viability, hits mostly cytotoxic; hit rate 1.6% among 360,000; AID 686970;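 note: NT is the 2HG producing partner of a matched IDH1 knockdown line; potency is the fitted concentration of half-maximal effect; 0% = DMSO-treated cells and -100% = media-only wells without cells; nearly all actives have a fitted effect of over 55% in size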
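Viability of the 2HG-overproducing fibrosarcoma line after 48 hours of compound exposure at 37 degrees C was determined by luminescence with CellTiter-Glo, and concentration-effect curves were then fitted and categorized.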
Active calls of the source: *; ? = inconclusive; . = no result given; ! = not active in a repeat; [ ] = dose if it differs, or a comment. Unless noted, calls come from the whole dose curve; as a rule, active = well fitted curve in the direction sought with a large enough effect; inconclusive = small, poorly fitted or top-dose-only effect, or another doubt; inactive = no such curve, though single readings can be large; an effect the other way counts as inactive or inconclusive. Unless noted, % is set by controls: 0 for no effect and ±100 for the full control effect.

SMILES | IL-1B inflam inh | TDP1 cell CPT | HT1080 IDH1KD tx | DT40 TDP1 no CPT | HT1080NT lethal
CN1CCC(O)(c2ccc(Cl)cc2)C(C(=O)c2ccc(Cl)cc2)C1 (configuration not stated) | -14.9 | 2.59µM* | 4.7% | 2.91µM* | -1.4%
CCCCN=C[C@]12CCC(O)CC1(O)CCC1[C@@H]2CC[C@]2(C)[C@H](C3C=CC(=O)O3)CCC12O (some centres not stated) | -76.5* | ? | 1.46µM* | 16.4µM* | 1.84µM*
Cc1ccccc1-n1c(O)c(C=Nc2ccc(N(C)C)cc2)c(=O)[nH]c1=O | -2.9 | 23.1µM* | -0.9% | 18.4µM* | -0.3%
CCCCCCOc1ccc(CN2CCN(C)CC2)cc1 | ? | 17.8µM* | ? | 17.8µM* | ?
CCc1cccc(CC)c1N(COC)C(=O)CCl | -19.0 | 20.6µM*! | . | ? | .
COc1cc(-n2c(=S)[nH]c3ccccc3c2=O)c(Cl)cc1Cl | 0.5 | ? | ? | 25.9µM* | ?
CC/C(=N\NC(N)=O)c1c(O)[nH]c(=O)[nH]c1=O | 0.8 | -6.4% | 9.9% | -7.8% | 7.6%
CC(C)C[C@H](NC(=O)[C@H](Cc1ccccc1)NC(=O)CNC(=O)[C@@H](NC(=O)[C@@H](N)Cc1ccc(O)cc1)[C@H](C)O)C(=O)N[C@H](C(=O)O)[C@H](C)O | . | -25.3%[4.12 µM] | . | -6.3%[4.12 µM] | .
CC(C)(C)n1cc(C(=O)c2ccccc2)cc1-c1ccccc1 | 18.3 | 25.9µM* | 6.9% | ? | 19.1%
Cc1c(Cl)ccc2sc(N3CCN(C(=O)CCS(=O)(=O)c4ccc(F)cc4)CC3)nc12 | . | 0.581µM* | . | 0.461µM* | .
COC(=O)c1cn(CC(=O)NC2CCCCC2)c2ccccc12 | 9.0 | -2.0% | 2.7% | 1.0% | ?
Cc1ccccc1C(O)(Cc1ccccc1)C1CN2CCC1CC2 (configuration not stated) | ? | 17.8µM* | ? | 17.8µM* | ?
CCOC(=O)c1cc2c(cn1)[C@H](CCO)NC2 | 29.2 | 8.0% | 18.9% | -1.8% | 12.9%
N#Cc1ccc(CN2CC[C@@]3(CCCNC3)C2)cc1 | . | 3.9% | . | ? | .
CCOc1ccccc1CN1C2CCC1CC(c1ccc(C)cc1)C2 (configuration not stated) | -12.2 | 23.1µM* | -26.2% | 18.4µM* | -26.8%
c1cnc(N2CCCC3(CCNCC3)C2)nc1 | . | -2.1% | . | -23.5% | .
CCCC(C)(COC(N)=O)COC(=O)NC(C)C (configuration not stated) | 34.5 | -18.1% | 5.5% | 0.2% | 28.2%
O=C(Nc1cccc2ccccc12)c1nn(C23CC4CC(CC(C4)C2)C3)cc1Br | -3.5 | 23.1µM* | 2.2% | 16.4µM* | 1.5%
COc1cc(/C=C/c2nc3ccccc3c(=O)n2-c2ccccc2O)ccc1O | -65.8* | ? | ? | ? | ?
C[C@H]1O[C@@H](OC2CC[C@]3(C=O)[C@H]4CC[C@]5(C)[C@@H](C6=CC(=O)OC6)CC[C@]5(O)[C@@H]4CC[C@]3(O)C2)CC2OC(C)(C)OC21 (some centres not stated) | -92.7* | 1.84µM* | 0.103µM* | 1.03µM* | 0.184µM*
Cc1ccc(CN2CCC3CCC(C3)C2)c(O)c1 (configuration not stated) | 6.0 | -11.2% | 22.1% | -15.2% | 11.5%
CNC(=O)O/N=C/C(C)(C)SC | . | 15.1% | . | 19.9% | .
CC12CCC3C(CCC4(O)CC(O)CCC34C=NO)C1(O)CCC2C1=COC(=O)C1 (configuration not stated) | -104.1* | 16.4µM* | 0.581µM* | 8.2µM* | 0.82µM*
Cc1ccccc1S(=O)(=O)N(C)C[C@@H]1OCc2ccccc2-c2c(n(C)c3ccccc23)C(=O)N([C@H](C)CO)C[C@@H]1C | -9.1 | 16.4µM* | -23.0% | 20.6µM* | -13.4%
Cc1ccc(C(O)(c2ccc(C)c(C)c2)C2CN3CCC2CC3)cc1C (configuration not stated) | -86.2* | 3.66µM* | ? | 2.31µM* | ?

Compound activity deposited in PubChem by National Center for Advancing Translational Sciences (NCATS).
